# Source: PubChem BioAssay (several laboratories)
# HSF1 inhib – HSF1 inhibition; NIH3T3-HGL HSE-luciferase, MG132-induced, luminescence 8 h; active compounds read low; activity change, negative = inhibition, % at 7.5 µM (by protocol); 300,000 compounds, 0.77% hits; AID 2098;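 active = more than half of replicate wells show activity change below -50%, luminescence cut by over half; inconclusive = some wells, but at most half, below -50%; inactive = no replicate well below -50%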;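 also: luciferase reports HSF-1 transcriptional activity via heat shock element; 0% = median of DMSO wells and -100% = zero luminescence signal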
# FXN GAA850 act – increases GAA850 frataxin promoter reporter activity | HEK293 lucGAA850 FXN promoter luciferase reporter, 24 h; percent of 10 µM SAHA response | activation, % at 6 µM | 360,000 compounds, 0.56% hits;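 active = activation above the average of all compounds screened plus 3 SD, cutoff fixed separately per campaign, cut at about 7.5% in these data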;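 also: 0% = DMSO wells and 100% = 10 µM SAHA wells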
# NR0B1 inh – inhibitors of human orphan nuclear receptor DAX1 (NR0B1) | P51843 | HEK293 Gal4-DAX1 luciferase reporter, luminescence | inhibition, % at 6.75 µM | 340,000 compounds, 0.99% hits | AID 504766;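 active = inhibition above the mean over all tested compounds plus 3 SD, cut at about 4.2% in these data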;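 also: 0% = DAX1-transfected cells with DMSO and 100% = empty-vector control cells with DMSO; inhibition shows as a rise in luminescence from relieved DAX1 repression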
# AHR act – activators of human aryl hydrocarbon receptor; 320,000 compounds, 2.5% hits; AID 2796; P35869; AHR-responsive luciferase reporter cells, luminescence; activation, % at 5 µM; in the data active = activation above about 47%;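 also: 0% = vehicle wells and 100% = reference agonist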
# HSP90 refold inh – inhibitors of HSP90 luciferase refolding in rabbit reticulocyte lysate; luciferase refolding luminescence, 3 h; inhibition, % at 5.6 µM; 290,000 compounds, 0.91% hits;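 active = inhibition above the screen-wide mean plus 3 SD, computed separately per campaign, cut at about 16% in these data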;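 also: 0% = DMSO wells and 100% = 60 µM geldanamycin wells; inhibitors lower the luminescence because luciferase stays unfolded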
# HSF-1 act – increases HSF-1 driven luciferase reporter signal. activation, % at 9 µM. 300,000 compounds, 1.7% hits. NIH3T3-HGL HSF-1 luciferase reporter, MG132, 8 h; 100% = twice DMSO control signal;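 active = mean replicate activation of at least 50% with a set share of replicates each reaching 50%; inconclusive = only one of those two conditions met; inactive = mean below 50% and too few replicates reaching it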;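 also: 0% = median of the neutral control wells and 100% = twice that signal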
# AHR act cf – human AHR activation, confirmation; shares compounds with AHR act; human cells, AHR-responsive luciferase reporter, luminescence; activation, % at 9 µM; 2,300 compounds, 87% hits; AID 2845; in the data active = activation above about 49%;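 also: HepG2 hepatoma cells carrying a DRE-driven firefly luciferase reporter; 0% = vehicle wells and 100% = reference agonist wells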
# PXR counter – PXR activation, counter-screen for AHR activators | shares compounds with AHR act | cell-based PXR reporter, luciferase luminescence | activation, % at 11.6 µM | 2,300 compounds, 88% hits | AID 434939; in the data active = activation above about 11%;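 also: human hepatoma DPX-2 cells expressing full-length human PXR; 0% = DMSO and 100% = reference agonist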
# Target sequence (O75469 whole entry, looked up): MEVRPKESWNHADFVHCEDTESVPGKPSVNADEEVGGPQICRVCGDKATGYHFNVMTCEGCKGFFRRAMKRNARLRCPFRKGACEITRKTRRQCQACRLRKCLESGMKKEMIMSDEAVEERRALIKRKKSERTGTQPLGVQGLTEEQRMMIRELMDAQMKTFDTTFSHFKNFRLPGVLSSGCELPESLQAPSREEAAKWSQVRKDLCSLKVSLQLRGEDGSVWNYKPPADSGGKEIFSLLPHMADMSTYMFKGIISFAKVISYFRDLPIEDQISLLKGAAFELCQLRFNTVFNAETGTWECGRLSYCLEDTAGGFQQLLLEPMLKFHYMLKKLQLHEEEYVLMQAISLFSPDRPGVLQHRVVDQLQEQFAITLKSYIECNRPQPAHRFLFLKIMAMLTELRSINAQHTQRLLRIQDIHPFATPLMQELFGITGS
# Starred values were filed as active, the others as inactive; ? = inconclusive; nt = no result given. A selection: hits, their analogues and other compounds. The true share with any hit is near 5.9%.
SMILES,HSF1 inhib,FXN GAA850 act,NR0B1 inh,AHR act,HSP90 refold inh,HSF-1 act,AHR act cf,PXR counter
Cc1ccc(NC(=S)NC2CCSc3ccccc32)cc1C (stereo not given),-5,4,0,13,4,2,nt,nt
O=c1[nH]c(CSc2ccccn2)nc2c1cnn2-c1ccccc1,27,1,-1,97*,1,57*,71*,34*
CCc1nc2ccc(C(=O)N(C)C(C)C)cn2c1N(CC)Cc1cccc(Br)c1,nt,1,nt,nt,nt,nt,nt,nt
Cc1cccc(NC(=O)CSc2nnc(CNC(=O)c3ccco3)n2C)c1,-2,1,1,0,1,3,nt,nt
CCOC(=O)c1c2ccc(OCC(=O)N/N=C/c3ccc(C)cc3)cc2n2ccccc12,-11,-1,0,24,12,25,nt,nt
COc1ccc(NC(=O)c2ccc3nc[nH]c3c2)cc1,12,3,0,80*,1,46,79*,19*
CCc1cccc(NC(=O)Cc2cn(C)c3ccccc23)c1,2,2,2,104*,1,5,24,83*
CN(C)c1cccc(C(=O)n2cc(C(=O)c3cc(F)ccc3O)cn2)c1,-25,2,0,86*,6,-42,30,20*
Cc1csc(NC(=O)C(Cc2ccccc2)n2cccc2)n1 (stereo not given),-14,-1,0,3,1,2,nt,nt
O=[N+]([O-])c1c(Nc2ccccc2O)ccc2nonc12,-8,3,4,-1,4,-10,nt,nt
Cc1cccc(-c2cc3nc(-c4ccccc4)cc(=O)n3[nH]2)c1,21,4,6.4*,89*,-2,27,105*,34*
COCC(=O)NC1CC2CCC(C1)N2C(=S)Nc1ccccc1C(=O)OC (stereo not given),-4,-2,0,1,-2,-4,nt,nt
Brc1cccc(-c2n[nH]c(-c3ccccc3)n2)c1,0,3,2,117*,0,-12,128*,15*
COc1cc(NC(=O)c2cc(C)on2)cc(C(=O)Nc2cccc(C(F)(F)F)c2)c1,19,-1,-1,130*,nt,2,106*,21*
C/C(=N\OC(=O)NC(C)C)c1sc(-c2ccc(Cl)cc2)nc1C,27,2,0,109*,-1,?,104*,17*
O=C(/C=C/Nc1ccc(F)cc1F)c1cccs1,30,-2,-3,86*,-3,77*,108*,86*
Cc1c(C(=O)N2CCCC2)c(S(=O)(=O)NCCc2ccccc2)c(C)n1C,4,-1,0,3,4,16,nt,nt
O=C(Nc1ccccc1)c1ccc(NCCN2C(=O)CCC2=O)c([N+](=O)[O-])c1,6,2,3,81*,5,17,110*,23*
Cc1cccnc1NC(=O)Nc1cccc(C(F)(F)F)c1,-9,0,1,4,-3,-12,nt,nt
CCC(=O)N1CCc2cc(S(=O)(=O)N(C)c3ccc(Br)cc3)ccc21,-1,-1,-1,nt,1,0,nt,nt
COc1ccc(C(=O)Nc2c(O)ccc3ccccc23)cc1,0,1,2,79*,nt,13,67*,8
Cc1cccc(-n2c(C)c(-c3ccccc3)[nH]c2=S)c1,10,0,0,14,-1,24,nt,nt
COc1ccc(OC)c2sc(NC(=O)C3=COCCO3)nc12,5,4,0,98*,-2,7,88*,6
O=C(NCc1ccccc1Cl)c1ccc2nc([C@@H]3O[C@H](CO)[C@H](O)[C@H](O)[C@H]3O)[nH]c2c1,nt,0,nt,nt,nt,nt,nt,nt
O=C(/C=C/c1ccccc1Cl)NCCCn1ccnc1,-10,-1,3,37,-2,-7,nt,nt
SMILES,HSF1 inhib,FXN GAA850 act,NR0B1 inh,AHR act,HSP90 refold inh,HSF-1 act,AHR act cf,PXR counter
NNc1ccc([N+](=O)[O-])c2[nH][nH]c(=O)c12,nt,-2,3,nt,nt,nt,nt,nt
O=C(CSc1nc2cc(Cl)ccc2s1)NCc1ccc2c(c1)OCO2,-1,3,1,108*,4,23,82*,34*
COc1ccc(NC(=O)CSc2nc(C)c3c(c2C#N)CCCC3)cc1,9,-2,-1,0,2,-6,nt,nt
Cn1c(=O)cc(OCCCC(=O)NCc2ccccn2)c2ccccc21,-2,3,1,1,0,10,nt,nt
COc1ccc(-c2nc3cnccn3c2Nc2ccc3c(c2)OCO3)cc1,2,1,-1,105*,-3,1,85*,144*
Cc1ccc2c(CC(=O)OCc3cc(=O)n4c(n3)sc3ccccc34)coc2c1,-1,1,1,7,-3,4,nt,nt
COc1ccc(Cc2nnc(NC(=O)c3cc(OC)cc(OC)c3)s2)cc1,-3,0,1,82*,1,9,76*,12*
c1ccc2c(c1)oc1c(NCCCn3ccnc3)ncnc12,-1,3,0,106*,2,6,110*,22*
COc1ccc(C)cc1Nc1nc(-c2c[nH]c3ccccc23)cs1,-6,2,1,89*,0,-3,64*,17*
CCOc1ccccc1Nc1nnc(SCC(=O)Nc2cccc(S(=O)(=O)NC3=NCCCCC3)c2)s1,12,-2,-3,87*,-1,33,76*,127*
O=C(c1cccc(S(=O)(=O)N2CCc3ccccc32)c1)N1CCN(c2ccccn2)CC1,4,-7,-6,80*,1,7,93*,200*
CC(N=C1CC(C)(C)CC(=O)/C1=C(/O)CCCN1C(=O)c2ccccc2C1=O)C(=O)O (stereo not given),-4,1,2,1,-4,3,nt,nt
O=C1c2cccc3cccc(c23)C(=O)N1CCN1CCN(CC(O)COc2ccccc2)CC1 (stereo not given),23,0,-1,87*,1,43,59*,16*
N#Cc1c(NC(=O)C2CC2)sc2c1CCCCC2,22,6,0,0,2,49,nt,nt
Cc1cc(CC(C)C)n(-c2nc3ccccc3c(=O)n2OCC(=O)N(C)C)n1,nt,1,0,15,9,nt,nt,nt
CC(=O)c1sc(NC(=O)C2CCN(C(=O)c3ccc(F)cc3)CC2)nc1-c1ccccc1,-7,0,-1,1,nt,11,nt,nt
COc1ccc(/C=N/NC(=O)c2cccc(NC(=O)c3ccccc3)c2)c(C(=O)O)c1OC,-1,6,1,113*,-4,0,95*,13*
COc1cccc(/C=C/c2ccc3cccc(O)c3n2)c1OC,-2,5,2,81*,-1,-12,65*,13*
CCCCn1nnnc1SCC(=O)Nc1ccc2c(c1)OCO2,9,1,0,90*,-2,3,82*,30*
COc1ccc(/C=C(/NC(=O)c2ccccc2)c2nc3ccccc3[nH]2)cc1OC,-1,0,0,10,2,11,nt,nt
CC1=NN(C(=O)COc2cc(C)ccc2C(C)C)C(O)(c2ccccc2)C1 (stereo not given),11,1,1,2,0,5,nt,nt
